Sampled rows, rich in hits. Any-hit rate of the full collection: about 0.92%.
BLM helicase inh: Bloom syndrome helicase (human) inhibition | P54132 | recombinant BLM DNA unwinding, fluorescence dequenching | Potency, µM (series often up to 56.1 µM), without a hit: at the top dose activity change, negative = inhibition, hits mostly inhibitors | hit rate 0.2% among 350,000;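 further: plate controls were vehicle for no effect and no enzyme for full effect; nearly all actives have a fitted effect of over 35% in size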
TDP1 block: blocks human tyrosyl-DNA phosphodiesterase 1; Q9NUW8; recombinant TDP1, AlphaScreen DNA substrate cleavage; Potency, µM (titrated, usually from 130 µM), for the others: top-dose activity change, negative = inhibition, usual class: inhibitors; hit rate 0.28% among 350,000; further: nearly all actives have a fitted effect of over 40% in size
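Steps: enzyme plus compound, 15 min RT; add biotin/phosphotyrosine-FITC oligonucleotide (15 nM final), react 5 min; add donor/acceptor beads (10 ug/ml final), 10 min; read AlphaScreen. Tdp1 at 1 nM final.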
RECQ1 helicase: inhibitors of human RECQ1 DNA helicase | RECQ1 DNA unwinding, red fluorescence kinetic read | Potency, µM (doses to about 57.3 µM), for the others: top-dose activity, negative = inhibition, hits mostly inhibitors | hit rate 0.54% among 240,000 | AID 2549;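 further: plate controls were vehicle for no effect and no enzyme for full effect; nearly all actives have a fitted effect of over 30% in size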
Target sequence (P46063 whole entry, looked up): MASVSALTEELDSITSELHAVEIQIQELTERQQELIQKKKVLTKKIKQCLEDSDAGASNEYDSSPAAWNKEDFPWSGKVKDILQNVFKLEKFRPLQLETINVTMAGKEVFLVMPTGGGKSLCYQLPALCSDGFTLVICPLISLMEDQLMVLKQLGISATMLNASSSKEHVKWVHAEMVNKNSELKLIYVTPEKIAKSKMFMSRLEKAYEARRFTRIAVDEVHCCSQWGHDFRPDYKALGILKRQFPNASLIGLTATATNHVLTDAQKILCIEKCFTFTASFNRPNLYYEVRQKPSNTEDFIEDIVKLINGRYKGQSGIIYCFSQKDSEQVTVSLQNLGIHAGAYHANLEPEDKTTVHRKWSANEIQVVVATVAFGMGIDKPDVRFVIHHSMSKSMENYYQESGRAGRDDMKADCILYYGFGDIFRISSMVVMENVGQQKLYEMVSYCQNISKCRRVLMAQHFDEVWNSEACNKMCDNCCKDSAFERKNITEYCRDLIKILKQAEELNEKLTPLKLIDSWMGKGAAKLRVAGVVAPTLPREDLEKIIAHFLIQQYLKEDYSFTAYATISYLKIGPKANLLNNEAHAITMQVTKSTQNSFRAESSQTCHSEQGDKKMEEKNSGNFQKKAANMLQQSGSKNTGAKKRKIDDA
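50 nM RECQ1T1 preincubated 15 min with compound in Tris pH 8.0 buffer with MgCl2, DTT, Tween-20 and 2.5 ug/ml poly(dI-dC); started with 200 nM TAMRA/BHQ-2 forked duplex and 2 mM ATP. Unwinding read as fluorescence (525/598 nm), two reads 2 h apart.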
FEN1 inh: blocks human flap endonuclease 1; Recombinant FEN1 flap cleavage, fluorescence, 15 min; P39748; hit rate 0.35% among 390,000; Potency, µM (highest dose often 114 µM), for inactives: at the top dose activity change, negative = inhibition, hits mostly inhibitors; further: nearly all actives have a fitted effect of over 65% in size
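Read-out was taken twice, immediately and after 15 min, following addition of 50 nM substrate to 10 nM FEN1 that had sat with test compound for 15 min at room temperature. Curves came from a four-parameter Hill model.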
APEX1 inh: blocks human APE1 abasic DNA cleavage; P27695; recombinant APE1, TAMRA/BHQ-2 abasic DNA cleavage fluorescence; hit rate 0.35% among 350,000; Potency, µM (top dose mostly 65.8 µM), inactives show top-dose activity change, negative = inhibition, usual class: inhibitors;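 further: plate controls were vehicle for no effect and reference inhibitor for full effect; nearly all actives have a fitted effect of over 55% in size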
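Readout is kinetic fluorescence (ex 525, em 598 nm) from cleavage of 50 nM TAMRA/BHQ-2 THF abasic duplex by 0.75 nM APE1, compound added 15 min beforehand at RT.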
Starred values were filed as active, the others as inactive; i = inactive; ? = inconclusive; . = not tested or not shown; ! = a repeat was not active; [ ] = another dose, or the depositor's remark. The call rests on the fitted dose curve; in most records, active means well fitted curve in the direction sought with a large enough effect; inconclusive means small, poorly fitted or top-dose-only effect, or another doubt; inactive means no such curve, though single readings can be large; an effect the other way counts as inactive or inconclusive. Unless noted, on the % scale 0 is the no-effect control and ±100 the full control effect; potency means the concentration at half of the fitted maximal effect.

SMILES	BLM helicase inh	TDP1 block	RECQ1 helicase	FEN1 inh	APEX1 inh
Cc1cccc(NC(=O)c2cc3c(=O)n4ccccc4nc3s2)c1	?	79µM*	.	?	14%[12.4 µM]
C/C(=N\N1CCN(c2ccccc2)CC1)c1cccs1	-1%	.	-6%	2%	1%
CCN(CC)C(=O)Cn1c(=O)cc(C)c2c(C)nn(-c3cccc(Cl)c3C)c21	0%	5%	.	-11%	.
O=C(CSc1nnc(-c2cccc(S(=O)(=O)N3CCCC3)c2)n1-c1ccccc1)Nc1ccc(Cl)cc1	.	.	.	.	-3%
Nc1c(S(=O)(=O)O)cc(NC(=O)c2ccccc2)c2c1C(=O)c1ccccc1C2=O	?	.	.	?	21µM*
Cc1ccccc1CNC(=O)Cn1ncn2nc(-c3cccs3)cc2c1=O	-2%	6%	.	89µM*	.
Cc1cc2c(SCC(=O)Nc3cccc(O)c3)ncnc2s1	.	.	.	45µM*	.
Nc1nnc(-c2ccc3ccccc3c2)o1	.	.	.	.	1%
COc1ccc(/C=C2/SC(=S)N(Cc3ccccc3)C2=O)cc1O	-12%	.	.	-17%	-2%
CCCN(C)CCCOc1cc2nc(N3CCCN(C)CC3)nc(NC3CCN(C)CC3)c2cc1OC	.	.	.	28µM*	.
CCn1cc(C(=O)O)c(=O)c2cc(F)c(N3CCN(C(=S)NC(=O)c4cc(OC)cc(OC)c4)CC3)cc21	3%	45µM*	.	22%	-12%
CC(C)(C)c1cc(/C=C(\C#N)C(N)=S)cc(C(C)(C)C)c1O	.	17%[56.1 µM]	?	.	?
CN[C@@H]1[C@@H](O)[C@@H](O[C@@H]2[C@@H](O)[C@H](OC3OC(CN)=CCC3N)[C@@H](N)C[C@H]2N)OC[C@]1(C)O (some centres not stated)	.	.	.	.	1%[21 µM]
NC(=O)C1CCN(c2nc(-c3ccc(N4CCCCC4)nc3)cs2)CC1	.	.	.	.	9%
C=CCSC1=N/C(=C\c2cc(OCC)c(OC(C)=O)c([N+](=O)[O-])c2)C(=O)S1	-4%	-5%	-3%	56µM*	?
CCc1ccc(C(c2ccc(CC)cc2)C(Cl)Cl)cc1	.	20µM*!	-8%	-18%	0%
N#CC(=Cc1ccc(O)c(O)c1)C(=O)NCc1ccccc1	.	.	.	-19%	.
O=C(CCN1C(=O)/C(=C\c2ccco2)SC1=S)Nc1ccc(C(=O)O)c(O)c1	-8%	.	.	18µM*	?
CNc1cccc2c1C(=O)c1ccccc1C2=O	-15%	7%	-17%	-16%	-7%
CCCCCCCCCCCCCCCC[n+]1ccc(C)c2ccccc21	.	.	.	79µM*	.
COc1ccc2c3c(cccc13)C(=O)N(O)C2=O	1%	-4%	1%	0.35µM*	2%
CC(=O)c1ccc(NC(=O)c2noc3c2CCC3)cc1	-28%	25µM*	?	-13%	?
O=C1OC(c2cccs2)=N/C1=C\c1ccc(-c2ccccc2Cl)o1	-13%	6%	-12%	4%	0%
COc1cc(C2c3c([nH]c(=O)[nH]c3=O)Nc3ccc4ccccc4c32)ccc1O (configuration not stated)	-15%	-9%	-26%	?	7%
O=C(NCc1ccco1)c1cccc2c1C(=O)c1ccc(/C=C/c3ccccc3)cc1S2(=O)=O	.	32µM*	.	?	?
SMILES	BLM helicase inh	TDP1 block	RECQ1 helicase	FEN1 inh	APEX1 inh
O=C(c1ccccc1)N1CCCc2ccccc21	-4%	-3%	2%	3%	-1%
O=c1ccsn1Cc1ccccc1	0%	14%	-10%	56µM*	-4%
Cn1c2cc(B(O)O)sc2c2cnn(Cc3ccc(F)cc3F)c(=O)c21	.	.	.	.	13µM*
COC(=O)C/C=N/N=C1/NC(=O)/C(=C/C(=O)O)S1	-2%	.	-3%	50µM*	4%
COC(=O)C1=C(C(=O)OC)[C@@H]2N(C)c3ccccc3[C@@]23C[C@@H](C(=O)OC)N(S(=O)(=O)c2ccc4c(c2)OCCN4C)C3=N1	-4%[12.4 µM]	10%[12.3 µM]	-10%[11.5 µM]	.	-4%[12.4 µM]
O=C1OC2(c3cc(Br)c(O)c(Br)c3Oc3c2cc(Br)c(O)c3Br)c2c(Cl)c(Cl)c(Cl)c(Cl)c21	.	22%	5µM*	.	4.5µM*
O=C(O)[C@@H](O)[C@@H](O)[C@H](O)[C@H](O)CO	-7%	7.9µM*!	-15%	-6%	?
O=C(N/N=C/c1ccc(Sc2ccccn2)o1)c1cc2ccccc2cc1O	?	8%	-23%	50µM*	-3%
COc1ccc2c(c1O)C(=O)c1ccccc1C2=O	0%	8%	-3%	.	2%
COc1ccc(NC(=O)/C=C/c2ccc(Br)o2)cn1	-24%	20µM*	-28%	-24%	-5%
CC(C)Nc1cccc(S(=O)(=O)N2CCCN(S(=O)(=O)c3ccc4c(c3)OCCO4)CC2)c1	.	1%	.	.	.
C#CCOCCOCCOCCNc1nc(N2CCN(C(=O)[C@H](Cc3ccc(O)cc3)n3cc(CCO)nn3)CC2)nc(N2CCN(C(=O)[C@H](Cc3ccc(O)cc3)n3cc(CCO)nn3)CC2)n1	-16%	-11%	32µM*	.	-9%
COc1ccc(NC(=O)CSc2nnc(-c3cccc(S(=O)(=O)N4CCCC4)c3)n2-c2ccccc2)cc1	.	.	.	.	35%
COC(=O)c1ccc(NC(=O)c2nc(S(=O)(=O)Cc3ccccc3F)ncc2Cl)cc1	.	.	.	-8%	.
O=C(COC(=O)c1ccc(Br)o1)Nc1cccc(S(=O)(=O)N2CCOCC2)c1	.	1%	.	-21%	-10%
CCOc1ccc2c(c1)C(NC(C)=O)C(=O)N2CCN1CCOCC1 (configuration not stated)	-6%	.	.	40µM*	-9%
CC1CCc2c(sc3nnn(Cc4ccccc4Cl)c(=O)c23)C1 (configuration not stated)	-5%	0%	.	-15%	.
NC(=O)C1CCN(c2nc(-c3ccc(C(F)(F)F)cc3)cs2)CC1	.	.	.	.	7%

Source: PubChem (National Center for Advancing Translational Sciences (NCATS))
